Results reported in PubChem BioAssay (NCATS).
Where “and” joins values, the source holds several entries; their conditions need not be identical. Equal values may be shown once. Records with an inconclusive call do not appear. Calls of active or inactive are those of the source. The call rests on the fitted dose curve; in most records, active means well fitted curve in the direction sought with a large enough effect; inconclusive means small, poorly fitted or top-dose-only effect, or another doubt; inactive means no such curve, though single readings can be large; an effect the other way counts as inactive or inconclusive.

Key:
[1] = Viability qHTS for spleen associated tyrosine kinase inhibitor (SYKi) naive MV4-11 cells (AID 1963823); further: nearly all actives have a fitted effect of over 40% in size
Method in brief: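 SYK inhibitor-naive MV4-11 cells, 500 per well, exposed to compounds for 72 hr at 37 C, 5% CO2. Viability read as CellTiter-Glo luminescence after 10 min at room temperature.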

[2] = Viability qHTS for spleen associated tyrosine kinase inhibitor (SYKi) drug resistant MV4-11 cells (AID 1963824); further: nearly all actives have a fitted effect of over 35% in size
Method in brief: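 SYK-inhibitor-resistant MV4-11 AML cells were seeded at 500 per well onto compound and cultured 72 hours (37 °C, 5% CO2). CellTiter-Glo was then added, and after 10 min at room temperature, luminescence gave viability.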

[3] = Cellular viability qHTS for adrenocortical cancer (ACC) cell line SW-13 (AID 1963989); conditions: SW-13 ACC cells viability, CellTiter-Glo, 48 h; activity (max response): hits give low values; further: nearly all actives have a fitted effect of over 65% in size;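 on activity (max response): cells grown in serum-free medium with ITS supplement; on the % scale 0 is the no-effect control and ±100 the full control effect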
Method in brief: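 Luminescent ATP read-out (CellTiter-Glo, 20 min at room temperature) measured metabolically competent SW-13 cells after 48 h compound treatment. Final concentrations spanned up to 46 uM; bortezomib served as positive control.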

[4] = Cellular viability qHTS for adrenocortical cancer (ACC) cell line NCI-H295R (AID 1963990); further: nearly all actives have a fitted effect of over 60% in size;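 on activity change, negative = viability loss: 0% = DMSO only wells and -100% = full killing with cytotoxic reference compound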
Method in brief: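 IC50 and maximal efficacy derive from four-parameter logistic modelling of titration curves, with reads scaled between DMSO-only wells (0%) and doxorubicin hydrochloride (100% inhibition). Compounds spanned up to 46 uM over 48 h.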
Potency means the concentration at half of the fitted maximal effect.

CCN1/C(=C/C(C)=O)Sc2ccc(OC)cc21
active: Potency [1] 9200 nM | Potency [2] 8.2 µM
inactive: activity (max response) [3] 3.06% | Potency [4]

CN(C)C[C@@H]1CCn2cc(c3ccccc32)C2=C(C(=O)NC2=O)c2cn(c3ccccc23)CCO1
active: Potency [1] 186 nM | Potency [2] 0.417 µM | Potency [3] 28.2 µM | Potency [4] 31.6 µM

COC(=O)/C=C/C(=O)N(O)CCCCNCc1ccc(COC(=O)Nc2cccc3ccccc23)cc1
active: Potency [1] 7310 nM | Potency [2] 6.51 µM
inactive: activity (max response) [3] -10.5% | Potency [4]

C=CCNC1=C2C[C@@H](C)C[C@H](OC)[C@H](O)[C@@H](C)/C=C(\C)[C@H](OC(N)=O)[C@@H](OC)/C=C\C=C(/C)C(=O)NC(=CC1=O)C2=O
active: Potency [1] 590 nM | Potency [2] 1.66 µM | Potency [3] 3.55 µM | Potency [4] 10 µM

C[C@@H](OC[C@@]1(c2ccccc2)CC[C@]2(CCC(=O)N2)CN1)c1cc(C(F)(F)F)cc(C(F)(F)F)c1
active: Potency [1] 7420 nM | Potency [2] 7.42 µM | Potency [3] 25.1 µM | Potency [4] 25.1 µM

COc1cc([C@@H]2c3cc4c(cc3[C@@H](O[C@@H]3O[C@@H]5CO[C@@H](c6cccs6)O[C@H]5[C@H](O)[C@H]3O)[C@H]3COC(=O)[C@H]23)OCO4)cc(OC)c1O
active: Potency [1] 74.2 nM | Potency [2] 0.0742 µM | Potency [3] 2.51 µM | Potency [4] 7.08 µM

COc1cc2c(cc1OC)C(=O)CC2
inactive: Potency [1] | Potency [2] | activity (max response) [3] 12.7% | Potency [4]

Nc1cc(-c2ccncc2)c[nH]c1=O
inactive: Potency [1] | Potency [2] | activity (max response) [3] 2.68% | Potency [4]

Cc1ccc2cc(-c3c(C)ccc(C(=O)c4c(-c5ccccc5)n(C)n(-c5ccccc5)c4=O)c3N)ccc2n1
active: Potency [1] 4610 nM | Potency [2] 9.34 µM
inactive: activity (max response) [3] -12.9% | Potency [4]

NC[C@@](O)(c1ccc(Cl)cc1)c1ccc(-c2cn[nH]c2)cc1
active: Potency [1] 2.06 µM and 3.32 µM | Potency [2] 3.26 µM and 6.61 µM | Potency [3] 12.6 µM | Potency [4] 10 µM

CCC(C)(CN(C)C)OC(=O)c1ccccc1 (stereo unspecified)
inactive: Potency [1] | Potency [2] | activity (max response) [3] -1.44% | Potency [4]

Nc1ccc(O)c([N+](=O)[O-])c1
active: Potency [2] 0.0611 µM
inactive: Potency [1] | activity (max response) [3] 0.787% | Potency [4]

O=S1(=O)OC(c2ccc(O)cc2)(c2ccc(O)cc2)c2ccccc21
inactive: Potency [1] | Potency [2] | activity (max response) [3] -5.64% | Potency [4]

CCOCCn1c(N2CCCN(C)CC2)nc2ccccc21
inactive: Potency [1] | Potency [2] | activity (max response) [3] -8.77% | Potency [4]

CC(Cc1ccccc1)(NC(=O)CN)c1ccccc1 (stereo unspecified)
inactive: Potency [1] | Potency [2] | activity (max response) [3] 8.44% | Potency [4]

O=C(/C=C/c1ccc(/C=C/C(=O)Nc2ccc(C3=NCCN3)cc2)cc1)Nc1ccc(C2=NCCN2)cc1
inactive: viability (% of control) [1] 73.8% [at 4.97 µM] | viability, % of control [2] 91.6% [at 4.97 µM] | activity (max response) [3] -13% | activity change, negative = viability loss [4] -22% [at 3.81 µM]

O=C1CCCc2c(O)cccc21
inactive: Potency [1] | Potency [2] | activity (max response) [3] -6.15% | Potency [4]

CC(=O)CC(c1ccc([N+](=O)[O-])cc1)c1c(O)c2ccccc2oc1=O (stereo unspecified)
inactive: Potency [1] | Potency [2] | activity (max response) [3] -8% | Potency [4]

CCC1Nc2cc(Cl)c(S(N)(=O)=O)cc2S(=O)(=O)N1 (stereo unspecified)
inactive: Potency [1] | Potency [2] | activity (max response) [3] 2.08% | Potency [4]

CCc1cc2c(cc1N1CCC(N3CCOCC3)CC1)C(C)(C)c1[nH]c3cc(C#N)ccc3c1C2=O
inactive: activity (max response) [3] -11.5% | Potency [4]
active: Potency [1] 178 nM | Potency [2] 0.632 µM

CCCCCCCCCCCCCCCCCCOCC(O)CO (stereo unspecified)
inactive: Potency [1] | Potency [2] | activity (max response) [3] 15% | Potency [4]

CCN(Cc1ccncc1)C(=O)C(CO)c1ccccc1 (stereo unspecified)
inactive: Potency [1] | Potency [2] | activity (max response) [3] -0.134% | Potency [4]

O=C(O)CCc1nc(-c2ccccc2)c(-c2ccccc2)o1
inactive: Potency [1] | Potency [2] | activity (max response) [3] -11.2% | Potency [4]

[2H]C([2H])([2H])C(O)([C@@H](C)/C=C/[C@@H](C)[C@H]1CC[C@H]2/C(=C/C=C3C[C@@H](O)C[C@H](O)C3)CCC[C@]12C)C([2H])([2H])[2H]
inactive: activity (max response) [3] -26.6% | Potency [4]
active: Potency [1] 10.5 nM | Potency [2] 0.468 µM
